The list is not random: actives were taken first. Their share in the collection is about 8.7%.
BAZ2B block = blocks human BAZ2B. Q9UIF8. AlphaScreen BAZ2B-H3K14Ac peptide displacement. Potency, µM (top dose mostly 114 µM), for the others: at the highest dose activity change, negative = inhibition, most hits filed as inhibitors. 360,000 compounds, 4.4% hits. AID 504333; further: on the % scale 0 is the no-effect control and ±100 the full control effect; nearly all actives have a fitted effect of over 60% in size
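Protein-peptide AlphaScreen: BAZ2B 50 nM, b-H3K14Ac 50 nM, 1x PBS pH 7.4 + 0.01% Tween-20. Preincubation 30 min RT; cpd 30 min RT (top 110 uM); beads 20 min RT, light-protected.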
G9a block = inhibitors of human histone lysine methyltransferase G9a. G9a H3K9 monomethylation, AlphaScreen, 2 h. Potency, µM (doses to about 102 µM), inactives show top-dose activity, negative = inhibition, actives largely listed as inhibitors. 350,000 compounds, 8.8% hits. AID 504332; further: on the % scale 0 is the no-effect control and ±100 the full control effect; nearly all actives have a fitted effect of over 75% in size
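AlphaScreen read-out: biotin-H3K9 peptide (500 nM) methylation by 20 nM enzyme with 20 uM SAM, 2 h at room temperature after 15 min compound preincubation; anti-monomethyl H3K9 antibody plus donor/acceptor beads, 10 min dark.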
JMJD2A Tudor = JMJD2A Tudor domain (human) inhibition; AID 504339; Potency, µM (titrated, usually from 114 µM), without a hit: top-dose activity change, negative = inhibition, actives largely listed as inhibitors; AlphaScreen JMJD2A-Tudor / H3K4me3 peptide binding; 390,000 compounds, 4.4% hits; O75164; further: on the % scale 0 is the no-effect control and ±100 the full control effect; nearly all actives have a fitted effect of over 50% in size
Sfp PPTase inh = Sfp phosphopantetheinyl transferase inhibition; Q9F4F7; Biochemical Sfp PPTase activity, qHTS; Potency, µM, without a hit: largest response in the series, negative = inhibition, most hits filed as inhibitors; 310,000 compounds, 3.5% hits;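 further: the enzyme is Sfp with the accession as filed and its product quenches rhodamine fluorescence; 0% = enzyme reaction without inhibitor and -100% = no enzyme wells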
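Fluorescence-quenching assay: 15 nM Sfp-PPTase preincubated 15 min at room temperature with compound, then 5 uM rhodamine-CoA and 12.5 uM BHQ-2-labelled YbbR peptide added. Fluorescence (ex 525/em 598 nm) read at start and after 30 min; difference gives rate.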
HP1b binding inh = HP1-beta chromodomain-methylated histone interaction inhibition | 390,000 compounds, 0.56% hits | AID 540317 | Potency, µM (titrated, usually from 114 µM), without a hit: at the top dose activity change, negative = inhibition, actives largely listed as inhibitors | AlphaScreen HP1-beta / biotin-H3K9me3 peptide binding | P83916; further: nearly all actives have a fitted effect of over 70% in size
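HP1-beta protein (50 nM final) preincubated 30 min at room temperature with biotinylated H3(1-18)K9me3 peptide (50 nM) in PBS pH 7.4, 0.01% Tween-20, then compound added for 30 min. AlphaScreen streptavidin donor/nickel chelate acceptor beads (10 ug/mL final), 30 min dark, luminescence read.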
ALOX12 inh = ALOX12 (human) lipoxygenase inhibition; purified 12hLO, xylenol orange hydroperoxide absorbance; Potency, µM (titrated, usually from 108 µM), for the others: at the highest dose activity change, negative = inhibition, usual class: inhibitors; 580,000 compounds, 1.1% hits; further: on the % scale 0 is the no-effect control and ±100 the full control effect
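Purified human 12hLO at 150 nM in 25 mM Hepes, 0.01% Triton X-100, pH 7.0, preincubated 15 min at room temperature with compound. Reaction started with 40 uM arachidonic acid, 30 min at room temperature. Hydroperoxide measured by Fe-xylenol orange, 573/405 nm absorbance ratio.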
* = called active by the depositor; i = inactive; ? = inconclusive; / = no result given; [ ] = dose if it differs, or a comment. The call rests on the fitted dose curve; in most records, active means well fitted curve in the direction sought with a large enough effect; inconclusive means small, poorly fitted or top-dose-only effect, or another doubt; inactive means no such curve, though single readings can be large; an effect the other way counts as inactive or inconclusive. Potency means the concentration at half of the fitted maximal effect.

SMILES	BAZ2B block	G9a block	JMJD2A Tudor	Sfp PPTase inh	HP1b binding inh	ALOX12 inh
O=C(NC[C@H]1O[C@@H]2C[C@@H](CC(=O)N3CCOCC3)O[C@@H]2[C@@H]1O)Nc1ccc(F)cc1	/	/	/	/	/	-30%[176 µM]
O=C(c1ccco1)N1CCN(C2=NS(=O)(=O)c3ccccc32)CC1	-5%	-1%[12.7 µM]	1%	22%	28%	42%
Cn1ncc(CN2CCc3[nH]cnc3C2c2cccc(C#N)c2)c1C1CC1 (stereo unspecified)	/	/	/	/	/	2%
Cc1ncccc1C(=O)NCC12CCC=C1N(C)C(=O)CC2 (stereo unspecified)	/	/	/	/	/	38%
CCCCn1c(CCn2nc(C)c(Br)c2C)n[nH]c1=S	-3%	?	28µM*	3%	6%	?
CC(=O)Oc1cc(OC(C)=O)c2c(c1)OC(c1ccc(OC(C)=O)c(OC(C)=O)c1)C(OC(C)=O)C2 (stereo unspecified)	/	/	/	-6%	/	/
O=C(Nc1nc(NC(=O)c2ccco2)n(-c2ccccc2)n1)c1ccccc1	45µM*	35%[12.7 µM]	-9%	-18%	45%	22%
CC1CCN(S(=O)(=O)c2ccc(S(=O)(=O)N3CCC4(CC3)OCCO4)cc2)CC1	-6%	11µM*	0%	2%	17%	-2%
COc1cccc(CNc2ccc3[nH]c(=O)[nH]c3c2)c1OCc1ccccc1	45µM*	/	40µM*	-23%	?	/
COC(=O)c1ccc(COC(=O)c2cc3c(s2)CCC3)o1	/	/	/	/	/	8.9µM*
COc1cccc(CNC(=O)c2c[nH]n3c(=O)c(Cl)c(C)nc23)c1	-3%	45µM*	-10%	-13%	18%	-18%
CCc1nccn1S(=O)(=O)c1cc(C)c(C)cc1OC	/	/	/	/	/	28%
CCOc1ccccc1Nc1nnc(SCC(=O)NC(Cc2c[nH]c3ccccc23)C(=O)O)s1 (stereo unspecified)	-31%	40µM*	-29%	8%	-9%	-19%
Brc1ccc(OCc2nc(-c3ccccn3)n[nH]2)cc1	28µM*	44%	40µM*	8%	30%	?
S=C(c1ccc(-c2ccc(Cl)cc2Cl)o1)N1CCCC1	-14%	/	50µM*	14µM*	?	?
OCc1cccnc1	/	32%[59 µM]	/	9%	/	-12%[22.9 µM]
Nc1ccc(-c2nc3ccccc3o2)cc1	1%	-44%[2.33 µM]	40µM*	-5%	19%	0%
O=C(NC(=S)Nc1cccc(O)c1)C12CC3CC(CC(C3)C1)C2	/	/	/	/	/	22µM*
CCOC(=O)C1=C(CBr)NC(=O)NC1C (stereo unspecified)	50µM*	28µM*	?	19%	31%	-38%
CN=C1C=CC(=C(c2ccc(N(C)C)cc2)c2ccc(N(C)C)cc2)C=C1	/	?	/	45µM*	/	/
O=C(O)CCCSc1ccc(Cl)cc1	/	/	/	/	/	67%
CC1=CCC2CC1C2(C)C (stereo unspecified)	/	17%[59 µM]	/	20%	/	/
Cc1cc(Br)ccc1NC(=O)c1ccc2c(Cl)c3c(nc2c1)CCC3	/	/	/	/	/	-5%
CCc1ccc(-c2cc(N)n(-c3ccccc3)n2)cc1	/	45µM*	?	4%	?	1%
CCCCCCCCOc1ccccc1C(=O)Nc1ccc(C(=O)OCC[N+](C)(CC)CC)cc1	/	-6%[12.7 µM]	/	40µM*	/	?
SMILES	BAZ2B block	G9a block	JMJD2A Tudor	Sfp PPTase inh	HP1b binding inh	ALOX12 inh
COc1ccccc1CNC(=O)CC(C)C	2%	-3%[59 µM]	28µM*	-3%	?	22%
CC(C)OCCCNC(=S)Nc1ccc(S(N)(=O)=O)cc1	-1%	10µM*	89µM*	2.2µM*	32µM*	?
Cc1cc(C)cc(C(=O)N2CCCC(n3cc(-c4nc(C)no4)nn3)C2)c1 (stereo unspecified)	/	/	/	/	/	-4%
CCn1nc(C)c(-c2cc(C(=O)N3CCCCCCNC(=O)CC3)no2)c1C	/	/	/	/	/	30%
COC(=O)c1ccc(N=c2sc(C(=O)OC)cc(=O)n2C)cc1	-15%	?	-22%	6%	30%	0%[57.4 µM]
CNC(=O)/C(C#N)=C\c1ccc(CNS(=O)(=O)c2ccccc2)o1	5%	19%[59 µM]	-10%	11%	9%	-26%
O=C(O)CNC(=O)/C(=C/c1ccco1)NC(=O)/C=C/c1ccccc1	?	?	-1%	56µM*	29%	-4%
NC(=O)c1ccc(NC(=O)COc2coc(CN3CCc4ccccc4C3)cc2=O)cc1	?	50µM*	-16%	/	24%	-7%
COc1ccccc1C(=O)Nn1c(-c2ccc(F)cc2)nc2ccccc2c1=O	/	/	/	/	/	-28%
CN1Cc2sc(N)c(C#N)c2CC1(C)C	-38%	-5%[2.33 µM]	-28%[11.4 µM]	-8%	-4%	171%
O=C(CSc1nnc(-c2cccnc2)n1Cc1ccco1)c1ccc(Br)cc1	-7%	-15%	-22%	-5%	28%	-9%
C=CCN(Cc1cccc(OCC(N)=O)c1)Cc1ccccc1C	/	/	/	/	/	-5%
CSc1ccc(/C=N/n2c(C3CCCCC3)n[nH]c2=S)cc1	?	11µM*	?	-7%	?	?
CCOc1ccccc1CNCc1cccn1-c1nnc(N2CCN(c3ccccc3)CC2)s1	?	14µM*	?	/	-21%	-15%
CCOC(=O)C1=C(CSc2nc(-c3ccccc3)ccc2C#N)OC(N)=C(C#N)C1c1cccnc1 (stereo unspecified)	1%	40µM*	-19%	56µM*	33%	1%
O=S(=O)(Nc1ccc(-c2ccccc2)cc1)c1ccccc1	/	/	-12%	/	5%	-16%
COc1ccc(C/C(C)=N/Nc2nc(C)cc(=O)[nH]2)cc1	-2%	40µM*	-15%	50µM*	31%	0%
Cc1ccnc(NC(=S)NC(=O)c2cccs2)c1	-6%	-3%	-4%	1%	7%	?
CCCN1C(=O)C(CC(=O)N2CCCC2)Sc2ncccc21 (stereo unspecified)	/	/	/	/	/	25%
CCc1ccc(NS(=O)(=O)c2ccc3oc(=O)c4ncn(CC)c4c3c2)cc1	?	10µM*	-25%	/	4%	?
O=C(Nc1ccccc1)O[C@@H]1CO[C@H]2[C@@H]1OC[C@@H]2NC(=S)Nc1ccccc1	/	/	/	/	/	71µM*
Fc1ccc2cnc(-c3ccccc3)c(-c3cccc(C(F)(F)F)c3)c2c1	46%	2%[0.501 µM]	-6%	/	54%	-41%

High-throughput results from PubChem.
